Where “and” joins values, the source holds several entries; their conditions need not be identical. Identical values can stand only once. Inconclusive results are not listed. The source holds several records for some structures; these can differ, active in one and inactive in another. Calls of active or inactive are those of the source. Unless noted, the call rests on the fitted dose curve; in most records, active means well fitted curve in the direction sought with a large enough effect in the repeat runs; inconclusive means weak or mixed curves; inactive means no such curve, though single readings can be large; an effect the other way counts as inactive or inconclusive.
Columns and labels:
[1] = qHTS assay to identify small molecule antagonists of the vitamin D receptor (VDR) signaling pathway - cell viability counter screen (AID 743225); further: nearly all actives have a fitted effect of over 50% in size; further: potency means the concentration at half of the fitted maximal effect
How it was run: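 Same-well multiplex: following 16 h treatment of HEK 293T cells carrying a UAS-driven beta-lactamase reporter with compound and agonist (3 nM final), and a 2 h FRET substrate step, CellTiter-Glo was added and luminescence read after 30 min.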

[2] = qHTS assay to identify small molecule agonists of the NFkB signaling pathway - cell viability counter screen (AID 1159515; calls by dose curve; further: nearly all actives have a fitted effect of over 55% in size; further: potency means the concentration at half of the fitted maximal effect)
How it was run: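 NFkB-bla ME-180 cells, 2,000/well, plated overnight at 37 C; compound added for 5 hr at 37 C. Viability read in the same wells as the bla reporter, by CellTiter-Glo luminescence after 30 min at room temperature.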

[3] = qHTS assay to identify small molecule agonists of the endoplasmic reticulum stress response signaling pathway (AID 1159516; active means well fitted activation curve with a large enough effect in the signal ratio in the repeat runs, not every such curve was filed as active; the % refers to the signal ratio)
How it was run: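 CellSensor ESRE-bla HeLa cells, 1,500 per well, plated overnight, then exposed to compounds for 5 hr at 37 C. Beta-lactamase reporter read with LiveBLAzer B/G FRET substrate after 2 hr at room temperature, 405 nm excitation, 460 and 530 nm emission.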

[4] = qHTS assay to identify small molecule antagonists of the retinoid-related orphan receptor gamma (ROR-gamma) signaling pathway - cell viability counter screen (AID 1159520); further: nearly all actives have a fitted effect of over 50% in size; further: potency means the concentration at half of the fitted maximal effect
How it was run: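 Tet-on ROR gamma CHO cells (1,000/well) were plated 4 hr, given compounds in DMSO for 2 hr at 37 C, then induced with 1 uM final doxycycline for 16 hr. Viability was read as ATP by CellTiter-Glo luminescence after 30 min.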

[5] = biological target: Nuclear receptor ROR-gamma (Homo sapiens) (UniProt P51449); assay: qHTS assay to identify small molecule antagonists of the retinoid-related orphan receptor gamma (ROR-gamma) signaling pathway (AID 1159521; further: nearly all actives have a fitted effect of over 50% in size; further: potency means the concentration at half of the fitted maximal effect)
How it was run: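 Inducible-expression reporter assay: doxycycline (1 uM final) switched on RORγ in CHO cells bearing a ROR response element-luciferase construct, with test compounds present from 2 h beforehand. Decreased luminescence after 16 h defined antagonist activity.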

[6] = qHTS assay to identify small molecule agonists of the AP-1 signaling pathway - cell viability counter screen (AID 1159525; calls by dose curve; further: nearly all actives have a fitted effect of over 55% in size; further: potency means the concentration at half of the fitted maximal effect)
How it was run: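 ME-180 AP-1-bla, 2500 cells/well, Opti-MEM + 0.5% dialyzed FBS; overnight 37 °C; cpd 15-pt titration, 5 h 37 °C; CellTiter-Glo 30 min RT; luminescence read; normalised to TOAB and DMSO controls.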

[7] = qHTS assay to identify small molecule agonists of the AP-1 signaling pathway (AID 1159526; calls by dose curve)
[8] = biological target: Retinoic acid receptor RXR-alpha (Homo sapiens) (UniProt P19793); assay: qHTS assay to identify small molecule agonists of the RXR signaling pathway (AID 1159527; calls by dose curve; further: nearly all actives have a fitted effect of over 35% in size; further: potency means the concentration at half of the fitted maximal effect)
How it was run: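 Compounds in DMSO were added to RXR-alpha-UAS-bla HEK 293T cells kept in 2% charcoal-stripped serum, and incubated 16 hr at 37 C with 5% CO2. Reporter signal came from a 2 hr B/G FRET substrate step.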

[9] = qHTS assay to identify small molecule agonists of the RXR signaling pathway - cell viability counter screen (AID 1159529); further: nearly all actives have a fitted effect of over 50% in size; further: potency means the concentration at half of the fitted maximal effect
How it was run: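 Counter screen: CellTiter-Glo luminescence. Cells: RXR-alpha-UAS-bla HEK 293T. Medium: 2% charcoal-stripped FBS. Treatment: 16 h, 37 C. Reagent incubation: 30 min, RT.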

[10] = qHTS assay to identify small molecule agonists of the endoplasmic reticulum stress response signaling pathway - cell viability counter screen (AID 1159517; calls by dose curve; further: nearly all actives have a fitted effect of over 50% in size; further: potency means the concentration at half of the fitted maximal effect)
How it was run: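 Luminescence readout: CellTiter-Glo, 30 min RT, same wells as the ESRE-bla reporter read. HeLa ESRE-bla, 1,500 cells/well, o/n 37 C; cpd 5 hr 37 C/5% CO2.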

Measured: Potency

Retinoic acid receptor RXR-alpha (Homo sapiens), sequence (P19793 whole entry, looked up): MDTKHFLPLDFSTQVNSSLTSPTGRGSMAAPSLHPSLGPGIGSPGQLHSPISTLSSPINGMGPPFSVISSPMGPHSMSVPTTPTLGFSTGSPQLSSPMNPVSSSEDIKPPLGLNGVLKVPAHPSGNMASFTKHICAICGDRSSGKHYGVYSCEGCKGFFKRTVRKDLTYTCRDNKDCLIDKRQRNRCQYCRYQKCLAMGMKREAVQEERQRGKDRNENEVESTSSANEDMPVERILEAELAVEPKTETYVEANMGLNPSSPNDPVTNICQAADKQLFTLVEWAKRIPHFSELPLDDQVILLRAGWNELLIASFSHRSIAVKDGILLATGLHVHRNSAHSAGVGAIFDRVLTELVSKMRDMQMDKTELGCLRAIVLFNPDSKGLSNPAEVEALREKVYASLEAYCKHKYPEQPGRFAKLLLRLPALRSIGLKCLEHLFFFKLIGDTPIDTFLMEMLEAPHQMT

CCCC[P+](CC)(CCCC)CCCC (tested in a mixture with another compound)
inactive: [1] | [2] | [3] | [4] | [5] | [6] | [7] | [8] | [9]

O=CC=O
inactive: [1] | [2] | [3] | [4] | [5] | [6] | [7] | [8] | [9]

CC1(C)[C@H](C(=O)O[C@H](C#N)c2cccc(Oc3ccccc3)c2)[C@@H]1C=C(Br)Br
inactive: [1] | [2] | [10] | [4] | [5] | [6] | [8] | [9]

O=C1c2ccccc2C(=O)N1SC(Cl)(Cl)Cl
active: [1] 34.2 µM | [4] 30.2 µM and 21.7 µM | [5] 6.03 µM and 7.7 µM
inactive: [2] | [10] | [6] | [9]

Nc1cc(Cl)cc(C(=O)O)c1Cl
inactive: [1] | [2] | [3] | [4] | [5] | [6] | [7] | [8] | [9]

COc1cc(C[C@@H](C)N)c(OC)cc1Br
inactive: [1] | [2] | [3] | [4] | [5] | [6] | [7] | [8] | [9]

OCC1CO1 (stereo unspecified)
inactive: [1] | [2] | [3] | [4] | [5] | [6] | [7] | [8] | [9]

C=CCSSCC=C
inactive: [1] | [2] | [3] | [4] | [5] | [6] | [7] | [8] | [9]

Nc1ccccc1C(=O)OCC(O)CO (stereo unspecified)
inactive: [1] | [2] | [3] | [4] | [5] | [6] | [7] | [8] | [9]

CC(Oc1cc(Cl)c(Cl)cc1Cl)C(=O)O (stereo unspecified)
inactive: [1] | [2] | [3] | [4] | [5] | [6] | [7] | [8] | [9]

CCC(=O)O[C@@H]1C=C2CCC3C(CCC4(C)C3CC[C@@H]4OC(=O)CC)C2CC1 (stereo partly specified)
inactive: [1] | [2] | [3] | [4] | [5] | [6] | [7] | [8]

O=C=NC1CCCCC1
inactive: [1] | [2] | [3] | [4] | [5] | [6] | [7] | [8] | [9]

CCCC1CCCCN1 (stereo unspecified)
inactive: [1] | [2] | [3] | [4] | [5] | [6] | [7] | [8] | [9]

COP(=O)(OC)OC(Br)C(Cl)(Cl)Br (stereo unspecified)
inactive: [1] | [2] | [10] | [6] | [8] | [9]
active: [4] 24.3 µM | [5] 27.3 µM

CCCCNC(=O)OCC#CI
active: [4] 54.2 µM and 17.2 µM | [5] 24.2 µM | [6] 54.7 µM
inactive: [1] | [2] | [10]

CCOP(=S)(OCC)SCSc1cc(Cl)ccc1Cl
inactive: [1] | [2] | [3] | [4] | [5] | [6] | [7] | [9]

CCOC(C(=O)OCCN(C)C)(c1ccccc1)c1ccccc1
inactive: [1] | [2] | [3] | [4] | [5] | [6] | [7] | [9]

O=[N+]([O-])/C=C/c1ccccc1
inactive: [6]
active: [2] 44.4 µM and 54.9 µM | [4] 11 µM and 13.7 µM | [5] 5.54 µM and 9.69 µM
49.8 µM (active) and inactive: [1]

CCC(C)(C)c1ccc(O)c(C(C)(C)CC)c1
active: [1] 12.2 µM and 19.5 µM | [2] 21.6 µM and 21.9 µM | [10] 15.3 µM and 21.9 µM | [4] 60.4 µM | [5] 60.4 µM and 48.6 µM | [6] 12.2 µM and 13.8 µM | [9] 12.2 µM and 12.3 µM

CCNC(=O)NC(=O)/C(C#N)=N/OC
inactive: [1] | [2] | [3] | [4] | [5] | [6] | [7] | [9]

CN1CC[C@]23c4c5ccc(O)c4O[C@H]2[C@@H](O)CC[C@H]3[C@H]1C5
inactive: [1] | [2] | [3] | [4] | [5] | [6] | [7] | [8] | [9]

O=C(CCl)CCl
inactive: [1] | [2] | [6] | [8] | [9]
active: [4] 5.45 µM | [5] 14.2 µM and 12.2 µM

Cc1ccc(N)c(C)c1
inactive: [1] | [2] | [3] | [4] | [6] | [7] | [8] | [9]

CCCN(CCOc1c(Cl)cc(Cl)cc1Cl)C(=O)n1ccnc1
inactive: [1] | [2] | [10] | [4] | [6] | [7] | [9]

COC1CC(=C(c2cccs2)c2cccs2)C[N+](C)(C)C1 (stereo unspecified)
inactive: [1] | [2] | [3] | [4] | [5] | [6] | [7] | [8]

C[CH2][Hg][S]c1ccccc1C(=O)O
active: [1] 3.47 µM and 4.25 µM | [2] 3.47 µM and 6.01 µM | [4] 1.09 µM and 1.68 µM | [5] 611 nM and 1.33 µM | [6] 4.36 µM and 3.79 µM | [9] 1.23 µM and 1.51 µM

Nc1cccc2ccccc12
inactive: [1] | [2] | [10] | [4] | [5] | [6] | [8] | [9]

CCOC(=O)C1OC1(C)c1ccccc1 (stereo unspecified)
inactive: [1] | [2] | [3] | [4] | [5] | [6] | [7] | [9]
13.9 µM (active) and inactive: [8]

CC(C)[C@@H](C(=O)O[C@@H](C#N)c1cccc(Oc2ccccc2)c1)c1ccc(Cl)cc1
active: [5] 17.5 µM
inactive: [1] | [2] | [10] | [4] | [6] | [9]

ClCc1ccccc1Cl
inactive: [1] | [2] | [3] | [4] | [5] | [6] | [7] | [8] | [9]

FC(Cl)(Cl)C(F)(Cl)Cl
inactive: [1] | [2] | [3] | [4] | [5] | [6] | [7] | [8] | [9]

CCC1(C2=NCCN2)Cc2ccccc2O1 (stereo unspecified)
inactive: [1] | [2] | [3] | [4] | [5] | [6] | [7] | [8] | [9]

CCCN(CCC)c1c([N+](=O)[O-])cc(C(C)C)cc1[N+](=O)[O-]
inactive: [1] | [2] | [10] | [4] | [5] | [6] | [7] | [8] | [9]

O=P(OCC(Br)CBr)(OCC(Br)CBr)OCC(Br)CBr (stereo unspecified)
inactive: [2] | [10] | [4] | [6] | [7] | [9]

[Cl-].[Cl-].[Hg+2]
active: [1] 1.22 µM and 3.47 µM | [2] 3.45 µM and 49 µM | [10] 48.8 µM | [4] 48.3 µM and 1.09 µM | [6] 4.88 µM and 4.36 µM | [9] 3.08 µM and 3.09 µM

CCCCCCCCn1sccc1=O
active: [1] 19.5 µM and 22.9 µM | [2] 49.1 µM and 3.63 µM | [4] 24.4 µM and 9.05 µM | [5] 6.13 µM and 9.05 µM | [6] 5.51 µM and 5.13 µM | [9] 1.95 µM and 2.04 µM
